Bioassay records as filed in PubChem BioAssay.
This is a sample that favours compounds with a hit; in the whole collection about 3.4% have one here.
ADAM17 inh: inhibitors of human ADAM17. recombinant ADAM17, EDANS/DABCYL FRET peptide cleavage. 370,000 tested, 0.83% active. AID 720648. inhibition, % at 6.95 µM. P78536;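 active = inhibition above the mean of compounds lying between control limits plus 3 SD, set per campaign, cut at about 8.5% in these data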
sPLA2-III inh: Inhibits HGIII-sPLA2 liposome hydrolysis, primary screen; inhibition, % at 12.2 µM; 370,000 tested, 0.56% active; QFRET BODIPY PC-A2 liposome hydrolysis, fluorescence; Q9NZ20;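 active = inhibition above mean plus 3 SD of compounds lying within the high and low control bounds, cut at about 19% in these data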
proKLK7 act: proKLK7 (human) activation, primary screen; P49862; purified proKLK7, EDANS-DABCYL substrate fluorescence; 100% is mature enzyme control, 0% vehicle; activation, % at 7 µM; 370,000 tested, 0.9% active;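 active = activation above the mean of all tested compounds plus 3 SD, computed per campaign excluding outliers beyond control limits, cut at about 13% in these data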
Target sequence (P49862 whole entry, looked up): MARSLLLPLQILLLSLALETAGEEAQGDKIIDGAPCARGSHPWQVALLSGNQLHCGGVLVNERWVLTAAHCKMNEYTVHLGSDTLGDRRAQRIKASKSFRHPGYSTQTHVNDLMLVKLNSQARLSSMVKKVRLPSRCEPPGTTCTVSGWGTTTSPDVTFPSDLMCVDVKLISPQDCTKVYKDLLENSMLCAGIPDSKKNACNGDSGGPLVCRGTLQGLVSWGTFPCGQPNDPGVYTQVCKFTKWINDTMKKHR
PLC-beta3 inh: PLC-beta3 (human) inhibition, primary screen | Q01970 | Purified PLC-beta3, fluorogenic substrate, fluorescence | 370,000 tested, 0.18% active | inhibition, % at 12.2 µM
ADAM10 inh: ADAM10 inhibition, QFRET primary screen; recombinant ADAM10, EDANS/DABCYL FRET peptide cleavage, 3 h; O14672; inhibition, % at 7 µM; AID 720582; 370,000 tested, 0.62% active;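 active = inhibition above a per-campaign cutoff equal to the mean of compounds falling between control-based bounds plus 3 SD, cut at about 20% in these data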
PLC-gamma1 inh: PLC-gamma1 (human) inhibition, primary screen; P19174; purified PLC-gamma1, fluorogenic substrate, fluorescence; inhibition, % at 12.2 µM; 370,000 tested, 0.84% active; in the data active = inhibition above about 9.5%
PLCg1 ctr: counter-screen for PLC-beta3 inhibitors: inhibitors of human PLC-gamma1; shares compounds with PLC-gamma1 inh; purified PLC-gamma1, fluorogenic substrate, fluorescence; inhibition, % at 12.3 µM; 3,300 tested, 3.1% active; AID 743258; in the data active = inhibition above about 9.5%
PLCb3 confirm: human PLC-beta3 inhibition, confirmation | shares compounds with PLC-gamma1 inh | AID 743261 | purified PLC-beta3, fluorogenic substrate fluorescence | inhibition, % at 12.3 µM | 3,300 tested, 1% active
A number is an active result; 0 = inactive; - = not tested or not shown. Cut-off read from the data, not from the text of the source, unless noted: active = inhibition above about 11%; inactive = the rest.

SMILES	ADAM17 inh	sPLA2-III inh	proKLK7 act	PLC-beta3 inh	ADAM10 inh	PLC-gamma1 inh	PLCg1 ctr	PLCb3 confirm
COc1cccc(-c2cc3nc(-c4ccco4)cc(N4CCN(C(C)=O)CC4)n3n2)c1	0	0	-	0	0	0	-	-
CCc1ccc(C(=O)N/N=C(\C)c2ccncc2)s1	0	0	0	0	0	0	-	-
Cn1nnnc1SCCNC/C=C/c1ccccc1	0	0	0	13	0	0	0	0
O=C(O)c1ccc(-n2c(-c3cc(-c4ccco4)[nH]n3)n[nH]c2=S)cc1	0	0	0	0	0	31	23	0
O=C(NCCc1c[nH]c2ccccc12)OCc1cn(Cc2ccccc2Cl)nn1	0	0	0	0	0	0	-	-
CCOc1ccc(NC(=O)CN2CCCN(c3ccc(OC)cc3)CC2)cc1	0	0	0	0	0	0	-	-
O=C(NCCc1ccccc1)C1CCCN1S(=O)(=O)c1ccc(F)cc1 (configuration not stated)	0	0	0	12.1	0	0	0	0
C[C@@H]1OCN(C)[C@H]2C[C@H]3c4[nH]c5cccc(-c6cccc(F)c6)c5c4CCN3C(=O)[C@@H]12	0	0	0	0	0	0	-	-
CCCCCN(C(=O)Cc1c(C)n(CCCCC)c2ccccc12)c1ccc(Oc2cccnc2)c(C)c1	0	0	0	0	0	0	-	-
CC(C)C[C@@H]1NC(=O)[C@H]2C[C@]3(c4ccccc4)c4ccccc4N[C@H]3N2C1=O	0	0	0	0	0	0	-	-
O=C(NC1=NCCS1)C12CC3CC(CC(C3)C1)C2	0	0	0	11	0	0	0	0
CN(C(=O)COc1cccc(C#N)c1)C1CCS(=O)(=O)C1 (configuration not stated)	0	0	0	0	0	11.2	0	0
Cc1cccc(N=C2NC(=O)/C(=C/c3cccn3C)S2)c1	0	0	0	0	0	0	-	-
O=C(CNc1cccc2ccccc12)N/N=C/C=C/c1ccco1	0	0	0	0	0	0	-	-
CC(=O)c1cc(-c2csc(C=O)c2)c(=O)n2c1CCC2	0	0	0	0	0	0	-	-
Cc1nc([N+](=O)[O-])c(Br)n1CC(=O)c1ccc(F)cc1	0	0	0	0	0	0	-	-
COc1ccc(C(CC(=O)N2CCCC2)c2ccc(F)cc2)cc1 (configuration not stated)	0	0	0	0	0	11	0	0
COc1ccc(-c2coc3cc(OC)ccc3c2=O)cc1	0	0	0	0	0	0	-	-
CC(C)[C@@H]1CC[C@@H](C)C[C@H]1OC(=O)C[n+]1cc(-c2ccc(Cl)cc2)n2c1CCCCC2	0	0	0	0	0	11.5	0	0
CC(C)NC(=O)C1(C)CCN1C/C=C/c1ccccc1 (configuration not stated)	0	0	0	0	0	12.4	0	0
O=S1(=O)C[C@@H](N2CC[C@@H](O)C2)[C@H](COCc2ccccc2)N1	0	0	0	0	0	10.2	0	0
CCN1CCN(C(=O)CN(CCc2ccccc2)S(C)(=O)=O)CC1	0	0	0	0	0	9.9	0	0
C/C(=N\NC(=O)CSc1nc(C)cc(C)n1)c1ccc([N+](=O)[O-])cc1	0	0	0	0	0	0	-	-
CCNC(=S)NNC(=O)c1ccncc1	0	0	0	0	0	0	-	-
Cc1cnc(C(=O)OCC(=O)Nc2ccc(Cl)cc2)cn1	0	0	0	0	0	11.6	0	0
SMILES	ADAM17 inh	sPLA2-III inh	proKLK7 act	PLC-beta3 inh	ADAM10 inh	PLC-gamma1 inh	PLCg1 ctr	PLCb3 confirm
O=C(Cc1cccs1)N1CCC(c2nc3c(nnn3Cc3ccccc3)c(=O)[nH]2)CC1	0	0	0	12	0	10	0	12
C=CCN(C)C(C#CCCCC)c1ccccc1 (configuration not stated)	0	0	-	0	0	0	-	-
O=C(NCCc1ccccc1F)c1ccc2c(c1)ncn2C1CCCCC1	0	0	0	0	0	0	-	-
CC(=O)NC(Cc1ccc(F)cc1)C(=O)NC1CCN(C(=O)Nc2cccc(C)c2)CC1 (configuration not stated)	0	0	0	0	0	10.4	0	0
Cc1ccccc1N1CCN(C(=O)CN2C(=O)CC(C)(C)S(=O)(=O)c3ccccc32)CC1	0	0	0	0	0	0	-	-
COc1ccc(-c2nnc(N(C)C(=O)C3CCCO3)s2)cc1 (configuration not stated)	0	0	0	0	0	0	-	-
CC(=O)Nc1ccc(SCC(=O)c2cc(C)n(-c3ccccc3F)c2C)cc1	0	0	0	0	0	0	-	-
CCCCCCN1CCS(=O)(=O)N(Cc2ccc(OC)cc2)C(C(=O)OC)C1 (configuration not stated)	0	0	0	0	0	0	-	-
C=C(C)Cn1c(SCC(=O)N/N=C(\C)c2ccc([N+](=O)[O-])cc2)nnc1-c1ccc(Br)cc1	0	0	0	10.9	0	10.0	0	0
CC(C)(C)OC(=O)[C@H](Cc1ccccc1)NC(=O)c1nc[nH]c1C(=O)N[C@@H](CCCCN)C(=O)OC(C)(C)C	0	0	0	0	0	0	-	-
O=C(NCc1ccccn1)c1ccc(Cl)c(S(=O)(=O)N2CCCCCC2)c1	0	0	0	0	0	9.9	0	0
CC(=O)c1cc2c(cc1NC(=O)CCNC(=O)c1ccccc1Cl)OCO2	0	0	0	0	0	0	-	-
Cc1cc(C(=O)CSc2n[nH]c(-c3ccccc3F)n2)c(C)n1Cc1cccs1	0	0	0	0	0	10	0	0
O=C(c1cccs1)N1CCC(C(=O)N2CCN(Cc3ccc4c(c3)OCO4)CC2)CC1	0	0	0	0	0	0	-	-
COC(=O)c1cc(NC(=O)C2CC(=O)NC(=NCc3ccc(OC)cc3)S2)cc(C(=O)OC)c1 (configuration not stated)	0	0	0	0	0	0	-	-
COc1cc(N)c(Cl)cc1C(=O)NC1CCN(CCCOc2ccc(F)cc2)CC1OC (configuration not stated)	0	0	0	0	0	11	0	0
CC(NC(=O)c1ccco1)c1nc(-c2ccccc2)no1 (configuration not stated)	0	0	0	0	0	0	-	-
Oc1ccc(N=Nc2ccccc2-c2nn[nH]n2)c(O)c1	0	0	0	0	0	12	0	0
